The results in this text go back to PubChem BioAssay AID1626 (SRMLSC, 2009).

Each structure is given as a SMILES string. In all, about 220,000 compounds went through this assay and about 2,000 (0.91%) were called active. Not shown: some 2% with an inconclusive outcome. Only a sample is shown. Results with a measured potency or affinity are listed apart. A number with no mark means an inactive call. Cut-off read from the data, not from the text of the source: inconclusive = inhibition above about 80% without an active follow-up result; inactive = below that; test concentration not stated here.

This assay in a line: M. tuberculosis H37Rv growth inhibitors, H37Rv strain (AID 1626).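 Note: bacteria incubated seven days before Alamar blue readout; 0% = bacteria only wells and 100% = bacteria with antibiotic wells.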 The note with it: hits give high values, concentration not given here.
One may read the inhibition as the change of the read-out against control, counted positive when it falls. As for `NC(=O)CSc1nc(-c2ccccc2Cl)ns1`, the inhibition was -12.5%.
With `O=C(CSc1nc(-c2ccccc2Cl)ns1)NCc1ccco1`, the inhibition was 24.3%.
As to `COc1ccc(-n2c(C)cc(SC)c(C(C)=O)c2=S)cc1`, the inhibition is 1.47%.
With `CC(Sc1nnnn1-c1ccccc1)C(=O)Nc1ccc(Cl)cn1` (stereo not given), the inhibition was -7.65%.
For the compound `CC(Sc1nncn1C)C(=O)Nc1ccc(Cl)cn1` (stereo not given), the inhibition was 4.99%.
Take `Cc1nn(-c2ccccc2)c2c1C(c1ccc(Cl)cc1)N(c1ccccc1)C(=O)N2` (stereo not given): the inhibition is 63.4%.
Turning to `Cc1nn(-c2ccccc2)c2c1C(c1ccc([N+](=O)[O-])cc1)C(C#N)=C(N)O2` (stereo not given), the inhibition was -9.83%.
For the compound `Cc1nn(-c2ccc([N+](=O)[O-])cc2)c2c1C(c1cccc(Br)c1)N1C(=N2)C(=O)Nc2ccccc21` (stereo not given), the inhibition was 73%.
For `COc1cccc(C2c3c(C)nn(-c4ccc([N+](=O)[O-])cc4)c3N=C3C(=O)Nc4ccccc4N32)c1` (stereo not given), the inhibition is 72.8%.
Take `Cc1c(NC(=O)C(C)OC(=O)COc2cccc3c2OC(C)(C)C3)c(=O)n(-c2ccccc2)n1C` (stereo not given): the inhibition is 0.88%.
`COCCNC(=O)COC(=O)c1ccc(OCC(=O)Nc2ccccc2OC)c(OC)c1`: the inhibition is 2.52%.
Turning to `CCC1(C)CC(C(N)=S)CCO1` (stereo not given), the inhibition is 7.13%.
Take `CCOC(=O)c1ccc(CSc2nnc(C)n2N)o1`: the inhibition is 1.16%.
To `NC(=O)C[C@H]1NC(=O)[C@H](CCC(=O)O)NC(=O)c2cc([N+](=O)[O-])cc(I)c2NCCC[C@@H](C(N)=O)NC1=O` belongs 3.24%.
Turning to `c1ccc(CCNc2ncnc3ccccc23)cc1`, the inhibition is -6.97%.
As for `COc1ccc(Nc2ccnc3ccccc23)cc1`, the inhibition is 9.05%.
To `Oc1ccc(Nc2ccnc3cc(Cl)ccc23)cc1` belongs -0.59%; to `c1ccc2cc3c(NCCN4CCOCC4)ccnc3cc2c1`, 3.77%.
As for `Cc1c(C(=O)NCc2ccccc2Cl)oc2c1C(=O)CCC2`, the inhibition was -3.25%.
Turning to `CCCCn1nc2cc(C(=O)NCc3cc(C(F)(F)F)cc(C(F)(F)F)c3)ccc2c1OC`, the inhibition is -4.51%.
To `O=C(NC1CCCCC1)c1ccc(Cn2cc(Cl)cn2)cc1` belongs 0.85%.
With `CCCSc1ccc(C(=O)Nc2ccc(F)cc2F)cn1`, the inhibition is 72.4%.
To `CC(=O)Nc1ccc(NC(=O)c2ccc(Cl)nc2)cc1` belongs 3.97%.
With `N=C1/C(=C/c2cccn2-c2cccc([N+](=O)[O-])c2)C(=O)N=C2SC=CN12`, the inhibition is -11.3%.
For `N=C1/C(=C/c2cccn2-c2ccc([N+](=O)[O-])cc2)C(=O)N=C2SC=CN12`, the inhibition is -5.89%.
For the compound `Cc1ccc2cc(CN(CC3CCCO3)C(=O)C(C)C)c(=O)[nH]c2c1` (stereo not given), the inhibition is -3.77%.
Consider `CCCCCCCCCCCCCCCC[n+]1cccc(C(=O)N(CC)CC)c1`, for which the inhibition is 5.29%.
To `C=C(C)Cn1c(=O)c(NC(=O)c2ccccc2)c2n(c1=S)CCC2` belongs -3.38%.
As for `O=C(NCCCN1CCOCC1)c1cccnc1SCc1ccccc1Cl`, the inhibition is -2.04%.
As for `CCN(CC)CCN(Cc1cc2ccc(C)c(C)c2[nH]c1=O)C(=S)NCc1ccco1`, the inhibition was -6.4%.
To `O=[N+]([O-])c1ccc(COc2ccc(-c3[nH]ncc3-c3ccccc3)c(O)c2)cc1` belongs 11.9%; to `COc1ccc(-c2cn[nH]c2-c2ccc(OCc3ccc([N+](=O)[O-])cc3)cc2O)cc1`, 9.69%; to `Cc1ccc(SCc2ccc(C(=O)N3CCCCC3)cc2)cc1`, 4.74%.
Take `COC(=O)CCCCC1SCC(NC(=O)c2ccccc2)C1OC(C)=O` (stereo not given): the inhibition was -1.97%.
In the case of `COC(=O)/C(=C\Nc1ccc(OC)cc1)NC(=O)c1ccc(Cl)cc1Cl`, the inhibition was 46.4%.
Take `CCCOC(=O)c1ccc(NS(=O)(=O)c2cccs2)cc1`: the inhibition was 8.32%.
Consider `CCN(CC)CCOC(=O)c1ccc(NC(=O)/C=C/c2cccs2)cc1`, for which the inhibition is -0.83%.
Turning to `O=C(/C=C/c1cccs1)Nc1ccncc1`, the inhibition was -3.31%.
Take `NS(=O)(=O)c1ccc(NC(=O)/C=C/c2cccs2)cc1`: the inhibition is -2.49%.
As for `CC(=O)Nc1ccc(N(C(=O)c2ccco2)C(C(=O)NC2CCCC2)c2cccs2)cc1` (stereo not given), the inhibition is -12.6%.
In the case of `O=C(O)c1cc([N+](=O)[O-])ccc1Nc1ccccc1`, the inhibition was 0.55%.
On to `CCOC(=O)C1=C(C)N(Cc2ccccc2)C(=O)NC1c1ccccc1OS(=O)(=O)c1ccccc1[N+](=O)[O-]` (stereo not given), for which the inhibition is 1.38%.
For `CCNC(=O)CN(C1CCCCC1)S(C)(=O)=O`, the inhibition was -1.63%.
Consider `Cc1cc(N2CCN(C(=O)c3ccco3)CC2)n2ncnc2n1`, for which the inhibition was 0.62%.
For the compound `O=C(Nc1ccc(Cl)c(Cl)c1)Oc1ccc(NC(=O)c2ccco2)cc1`, the inhibition is 61.8%.
To `CCc1ccc(C(C)NC(=O)Cc2ccc(F)cc2)cc1` (stereo not given) belongs 9.96%.
Under `CCOC(=O)Cn1c(-c2ccccc2)nc2ccccc2c1=O` stands 45.8%.
`COCCCn1c(-c2ccccc2)nc2ccccc2c1=O`: the inhibition was 5.89%.
In the case of `CCCNS(=O)(=O)c1ccc(OCC(=O)Nc2ccc3c(c2)OCO3)cc1`, the inhibition was -3.44%.
Take `CCCN(CC1CC1)C(=S)Nc1ccc(C(C)=O)cc1`: the inhibition is -2.45%.
Turning to `COc1cc(-c2nn3c(C4CCCCC4)nnc3s2)cc(OC)c1OC`, the inhibition is 28.5%.
Under `COc1ccc(-c2nn3c(C4CCCCC4)nnc3s2)cc1OC` stands 4.71%; under `Cc1nnc(Sc2cc(C(=O)NCCCOC(C)C)c3ccccc3n2)s1`, 4.65%.
Take `CCN1C(=O)C2(C(C#N)=C(N)Oc3n[nH]c(COC)c32)c2ccccc21` (stereo not given): the inhibition was -1.31%.
As to `Cc1ccc(CNCc2ccccc2Cl)cc1`, the inhibition was 6.89%.
Take `Cc1cccc2cc(CNCc3ccccc3)c(Cl)nc12`: the inhibition was -2.86%.
As to `Cc1cc(C)c(NC(=O)CSc2nc3ccc(NC(=O)CSc4nnnn4Cc4ccccc4)cc3s2)c(C)c1`, the inhibition is 8.59%.
Under `O=C(CCN1CCN(Cc2ccccc2)CC1)Nc1cccc(Cl)c1` stands -5.85%; under `Cc1cc(C)c2c(CN3CCN(Cc4ccc5c(c4)OCO5)CC3)cc(=O)oc2c1`, 23.5%.
As to `Cc1ccc2c(CN3CCN(Cc4ccc5c(c4)OCO5)CC3)cc(=O)oc2c1C`, the inhibition was -3.12%.
